From the supplement of paper PMC6555819 come the findings set out here.

The test system of this experiment is THRa homodimer (NR concentration 90 nM). Description: PBM binding z-score (relative to random genomic background probes); higher = stronger binding; sequences stand for … in GC…GCGATTGACAGCGTAGAATGAAGG
Summed up: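 Binding z-scores take random background probes as their reference. They come from custom Agilent 4×180K protein-binding microarrays incubated 1 h with ligand-free nuclear receptor dimers, with antibodies against each partner (one per run) detecting binding. Scanned fluorescence was regression-normalized.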
Turning to GATACAGGCTCAGCTAGAGGCCAGAGTATGGAAA, the PBM binding z-score was -0.801. Then ACTTACGGGTCAACGAGGTTATGGCACGCGTATA, with 1.32. Then TCTTGTAGATCAATAGAGGTGAAGAAAGTGCGCT, with -0.132.

As for CGAACTAGGTCATTGACAGAACAGTGAATAGTAA, the PBM binding z-score turned out to be 0.922. The sequence TCTAGTTAGTCACGGAGGTCACACACGACGGGTA returned a PBM binding z-score of 2.59.

As to CCTGCTAGGTCATGGCCAGCTAATCTACAGTATG, the PBM binding z-score was found to be 0.915.

Sequence ATCTCAAGGTAACCAAGTTCAGTGAATGCCGAAC came in with a PBM binding z-score of 1.06. To CCTAGCAGGCTAATCTGGGTCACTCAAGGCTTGA belongs 0.623; to CCTACCGGGCCAAAGGTCATTGATTCCAATGCTC, 1.12; to TCTAGTTGGTCACGGATGTCACACACGACGGGTA, 0.417. Then CAAACTAGGTCAAAGCTCAAAGTCGAGCCAACCA, with 0.666; and TGAATGAGGATATAAGATCAGGGAACGTTGCAAA, with -0.316. TCTCGGAGGACACGAATGGTCAGAGCTCGACATC registered a PBM binding z-score of 0.00528. Then CCTACTGGGCCAAAAAGGTCATCGATGCCGATAA, with 0.651; and ATCTCTAGGTAACAAGTTCTGTGAAAGAGAGGAC, with 0.878. Then CGTACAAGGTCAATGCTAGGTCAGTGAAAGCATT, with 3.05; and ACTCGAAGGACAAAGGTCAGAGCTACGCCAGTGA, with 0.499; and CCTGCTAGGTCAATGGCCAGCTAAAGCAGCTCGC, with 0.178. Sequence TCTAGCAGGCCAGAGGGTCGCTCAAGAGGTACGG came in with a PBM binding z-score of -1.24. Then ATACCGAGGTGATCGTGAGGTCGTTGATACTAAC, with 2.44; and CGTGCTAGGTCATGGTCAGCTAATCTACAGTATG, with 1.2.

The sequence CGAACGAGGGCATGTGTTGATAGCAAATGCCGAT had a PBM binding z-score of 0.0176.

Consider CCTAGCAGGCCAATCTGGGGCACTCAAGGCTTGA, for which the PBM binding z-score was -0.87.

On to CCGACTGGGGCAGAAGGGTTACCATACCATCCGG, for which the PBM binding z-score is -0.605. To ATCTCTAGGTAAAGATAGTTCAGTGGATGCAAAT belongs 0.0913; to CGAATTAGGTCATTGACAGGACAGTGAATAGTAA, 1.54; to GTACCAAGGTGAATACGTCGTTGATGAGTAGGCG, 0.199.

In the case of ATATGTAGGTTACATCCGGGTGATTCAGGCTATG, the PBM binding z-score came out at 0.9. Then CCTAGTTGGTCTGGAGGTCACACACCGGATATGA, with 2.69. On to AACGAAAGGTCGAGGTGAGTATAGAGAAAGGGAA, for which the PBM binding z-score was 0.451. To CGAACTAGGTCAAGGACAGTGGATCTCCGCACGC belongs 2. To ATTACAGGGTCATCGTAGGCCAGAGTACGCACAG belongs 1.78; to ATCGAAAGGTAGACGAGGTGAGTATACACCGTTT, 0.239; to TTACCAAGGTGAAGGTCGTTGAACCCTCTGTAGA, 1. Then CCTCGGAGGACAGCAGGTCAGAGCTGTCCGCTTT, with 0.123; and TCTATTACTTGATTAGGGCAACCGAAACAGCGGA, with 0.73; and AGAAGGAGGTTACCAAAGATCAGGGAAACGCTTG, with 0.244. CGTCACAGTTCAACTAAGGTAACGTAAAGCACGC had a PBM binding z-score of 2.19. To GCTAGTAGGCCATTTGGGTCACTCAATGACGGGC belongs 0.382.
